The supplement of paper PMC10849652
The full data set covers some 8,800 targets. This sample favours those with a hit. About 0.5% of all pairs of compound and target were hits.

Compound: CCN(CCCOc1ccc2c(Nc3cc(CC(=O)Nc4cccc(F)c4)[nH]n3)ncnc2c1)CCOP(=O)(O)O [barasertib]
Test: log2 fold change, soluble protein after heating vs DMSO (PISA); higher = thermal stabilisation; K562 lysate, 10 uM; active = over 0.2 and 3.5 SD of the protein, either way, in both replicates (recomputed)
How it was run: (§1)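 Values give the log-two fold change in thermal stability against solvent controls, from duplicates. Crude K562 extract at 1 mg/mL protein, made by dounce homogenisation in PBS pH 7.4 with 1 mM MgCl2, was treated with 10 μM compound for 30 min. After 3 min heating across 48°C-58°C, aliquots were pooled, adjusted to 0.5% NP-40 at 4°C and centrifuged at 21,000xg for 90 min. The supernatant was measured by TMTpro 16plex LC-MS/MS with channel sums equalised.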

Sequence of UniProt P68400 (P68400 whole entry, looked up): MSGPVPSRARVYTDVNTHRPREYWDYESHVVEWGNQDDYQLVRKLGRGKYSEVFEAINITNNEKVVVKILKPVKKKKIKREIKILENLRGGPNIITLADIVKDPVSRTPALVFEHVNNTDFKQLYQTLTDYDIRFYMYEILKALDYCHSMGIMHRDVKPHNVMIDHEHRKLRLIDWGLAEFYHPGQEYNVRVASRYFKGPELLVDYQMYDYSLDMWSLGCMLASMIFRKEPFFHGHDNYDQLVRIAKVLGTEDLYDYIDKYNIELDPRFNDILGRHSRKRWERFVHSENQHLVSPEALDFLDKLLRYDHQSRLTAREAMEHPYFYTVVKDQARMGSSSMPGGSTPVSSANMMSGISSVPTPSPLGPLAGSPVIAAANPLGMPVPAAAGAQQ
Sequence of UniProt Q5EBM0 (Q5EBM0 whole entry, looked up): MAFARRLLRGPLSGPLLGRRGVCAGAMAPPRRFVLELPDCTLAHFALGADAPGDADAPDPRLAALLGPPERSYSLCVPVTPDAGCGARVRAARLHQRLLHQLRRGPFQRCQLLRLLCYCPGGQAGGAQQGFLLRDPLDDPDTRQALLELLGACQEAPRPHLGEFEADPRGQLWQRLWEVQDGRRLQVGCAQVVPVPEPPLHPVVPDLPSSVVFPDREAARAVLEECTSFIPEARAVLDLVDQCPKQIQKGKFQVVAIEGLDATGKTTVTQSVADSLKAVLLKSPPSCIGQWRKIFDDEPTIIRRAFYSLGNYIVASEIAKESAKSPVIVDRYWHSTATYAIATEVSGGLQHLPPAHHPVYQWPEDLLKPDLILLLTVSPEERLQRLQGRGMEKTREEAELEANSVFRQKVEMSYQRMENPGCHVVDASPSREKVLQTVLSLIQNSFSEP
Sequence of UniProt Q8TDD1 (Q8TDD1 whole entry, looked up): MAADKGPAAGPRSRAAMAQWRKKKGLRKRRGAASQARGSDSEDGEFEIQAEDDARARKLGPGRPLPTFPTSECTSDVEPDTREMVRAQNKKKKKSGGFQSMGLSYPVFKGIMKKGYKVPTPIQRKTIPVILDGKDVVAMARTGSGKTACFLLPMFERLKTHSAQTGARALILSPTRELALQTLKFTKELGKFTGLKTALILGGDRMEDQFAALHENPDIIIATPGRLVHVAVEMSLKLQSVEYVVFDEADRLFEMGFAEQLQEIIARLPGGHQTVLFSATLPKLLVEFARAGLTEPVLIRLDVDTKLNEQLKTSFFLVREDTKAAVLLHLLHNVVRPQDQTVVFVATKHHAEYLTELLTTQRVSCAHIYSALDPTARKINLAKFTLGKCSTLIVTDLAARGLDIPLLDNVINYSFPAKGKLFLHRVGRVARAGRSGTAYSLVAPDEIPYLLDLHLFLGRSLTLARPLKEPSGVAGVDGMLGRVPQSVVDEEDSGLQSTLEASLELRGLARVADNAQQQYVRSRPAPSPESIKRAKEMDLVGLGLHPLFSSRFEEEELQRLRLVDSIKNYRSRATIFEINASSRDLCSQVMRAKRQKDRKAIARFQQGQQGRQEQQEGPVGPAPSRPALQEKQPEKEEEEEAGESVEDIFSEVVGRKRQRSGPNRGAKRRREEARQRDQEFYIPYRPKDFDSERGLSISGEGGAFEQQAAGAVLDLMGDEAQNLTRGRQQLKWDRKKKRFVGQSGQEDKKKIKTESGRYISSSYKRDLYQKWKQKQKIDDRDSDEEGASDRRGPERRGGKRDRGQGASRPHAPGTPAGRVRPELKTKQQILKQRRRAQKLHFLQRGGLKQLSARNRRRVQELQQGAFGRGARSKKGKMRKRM
Sequence of UniProt P61024 (P61024 whole entry, looked up): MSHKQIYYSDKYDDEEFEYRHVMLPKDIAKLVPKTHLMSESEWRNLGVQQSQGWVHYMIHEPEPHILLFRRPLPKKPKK
Sequence of UniProt Q8TB03 (Q8TB03 whole entry, looked up): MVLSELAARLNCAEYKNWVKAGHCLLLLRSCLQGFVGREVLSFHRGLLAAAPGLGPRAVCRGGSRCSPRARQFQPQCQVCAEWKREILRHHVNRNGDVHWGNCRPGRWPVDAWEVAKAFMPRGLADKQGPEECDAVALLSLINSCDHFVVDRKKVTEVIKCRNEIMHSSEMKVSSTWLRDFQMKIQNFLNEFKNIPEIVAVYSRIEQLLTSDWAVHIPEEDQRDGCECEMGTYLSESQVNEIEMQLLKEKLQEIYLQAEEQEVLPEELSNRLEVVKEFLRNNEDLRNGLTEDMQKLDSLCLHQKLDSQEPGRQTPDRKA
Sequence of UniProt Q8NF50 (Q8NF50 whole entry, looked up): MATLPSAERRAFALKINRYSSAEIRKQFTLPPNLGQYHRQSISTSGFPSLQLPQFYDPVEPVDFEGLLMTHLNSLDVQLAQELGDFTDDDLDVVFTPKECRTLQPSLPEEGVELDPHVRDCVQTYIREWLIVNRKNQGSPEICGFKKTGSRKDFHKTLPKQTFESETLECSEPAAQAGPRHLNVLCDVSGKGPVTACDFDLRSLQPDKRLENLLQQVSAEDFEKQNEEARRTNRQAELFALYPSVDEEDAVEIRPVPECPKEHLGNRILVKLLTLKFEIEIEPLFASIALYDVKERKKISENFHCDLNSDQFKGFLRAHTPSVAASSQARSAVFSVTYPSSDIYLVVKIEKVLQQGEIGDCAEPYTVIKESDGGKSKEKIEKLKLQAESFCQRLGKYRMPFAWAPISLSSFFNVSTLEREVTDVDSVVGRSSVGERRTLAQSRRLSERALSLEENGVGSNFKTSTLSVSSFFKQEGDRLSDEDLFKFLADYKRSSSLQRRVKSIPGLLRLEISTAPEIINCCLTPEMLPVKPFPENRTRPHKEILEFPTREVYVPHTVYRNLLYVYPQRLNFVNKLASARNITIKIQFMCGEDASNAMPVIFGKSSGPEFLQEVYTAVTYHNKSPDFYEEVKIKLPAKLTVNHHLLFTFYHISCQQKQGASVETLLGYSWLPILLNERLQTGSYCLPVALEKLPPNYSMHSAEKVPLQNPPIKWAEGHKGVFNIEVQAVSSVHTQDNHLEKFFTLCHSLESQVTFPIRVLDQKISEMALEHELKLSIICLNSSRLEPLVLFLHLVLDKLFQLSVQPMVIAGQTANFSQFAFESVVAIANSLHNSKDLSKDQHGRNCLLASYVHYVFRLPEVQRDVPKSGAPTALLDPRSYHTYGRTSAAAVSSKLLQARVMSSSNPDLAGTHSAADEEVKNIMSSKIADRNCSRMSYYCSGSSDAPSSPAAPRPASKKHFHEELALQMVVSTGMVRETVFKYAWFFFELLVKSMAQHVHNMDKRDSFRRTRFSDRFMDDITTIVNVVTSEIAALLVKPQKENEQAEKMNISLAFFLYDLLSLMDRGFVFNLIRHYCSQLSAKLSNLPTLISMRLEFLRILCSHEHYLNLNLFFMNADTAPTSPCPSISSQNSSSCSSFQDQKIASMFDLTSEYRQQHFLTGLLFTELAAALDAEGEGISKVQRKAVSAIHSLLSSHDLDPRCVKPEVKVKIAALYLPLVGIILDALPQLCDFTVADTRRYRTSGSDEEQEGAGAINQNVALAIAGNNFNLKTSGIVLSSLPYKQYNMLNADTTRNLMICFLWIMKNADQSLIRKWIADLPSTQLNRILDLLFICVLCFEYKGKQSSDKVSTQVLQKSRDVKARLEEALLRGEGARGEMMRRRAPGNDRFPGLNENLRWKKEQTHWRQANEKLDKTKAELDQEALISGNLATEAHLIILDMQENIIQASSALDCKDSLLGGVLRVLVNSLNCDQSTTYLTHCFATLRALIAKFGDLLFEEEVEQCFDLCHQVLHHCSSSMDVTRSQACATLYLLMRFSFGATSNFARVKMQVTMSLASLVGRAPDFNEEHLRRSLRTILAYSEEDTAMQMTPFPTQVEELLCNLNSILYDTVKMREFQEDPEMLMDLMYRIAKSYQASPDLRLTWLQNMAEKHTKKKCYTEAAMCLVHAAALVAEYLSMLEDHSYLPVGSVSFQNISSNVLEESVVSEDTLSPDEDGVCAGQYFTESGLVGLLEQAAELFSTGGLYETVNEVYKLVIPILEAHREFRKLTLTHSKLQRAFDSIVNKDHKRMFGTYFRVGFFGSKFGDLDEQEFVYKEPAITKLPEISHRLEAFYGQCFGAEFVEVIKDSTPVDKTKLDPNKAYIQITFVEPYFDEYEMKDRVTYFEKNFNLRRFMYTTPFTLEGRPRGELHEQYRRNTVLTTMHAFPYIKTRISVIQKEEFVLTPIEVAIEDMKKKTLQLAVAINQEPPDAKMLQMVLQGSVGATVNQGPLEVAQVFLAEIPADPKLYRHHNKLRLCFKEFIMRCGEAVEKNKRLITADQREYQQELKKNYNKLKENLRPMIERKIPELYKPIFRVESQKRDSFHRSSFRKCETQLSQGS
Sequence of UniProt Q99766 (Q99766 whole entry, looked up): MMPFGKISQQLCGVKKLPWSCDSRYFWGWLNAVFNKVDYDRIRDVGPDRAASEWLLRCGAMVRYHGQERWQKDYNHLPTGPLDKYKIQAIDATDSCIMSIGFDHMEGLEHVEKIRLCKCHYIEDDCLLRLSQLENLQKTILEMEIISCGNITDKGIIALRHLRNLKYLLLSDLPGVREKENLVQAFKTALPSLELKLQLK
Sequence of UniProt Q16850 (Q16850 whole entry, looked up): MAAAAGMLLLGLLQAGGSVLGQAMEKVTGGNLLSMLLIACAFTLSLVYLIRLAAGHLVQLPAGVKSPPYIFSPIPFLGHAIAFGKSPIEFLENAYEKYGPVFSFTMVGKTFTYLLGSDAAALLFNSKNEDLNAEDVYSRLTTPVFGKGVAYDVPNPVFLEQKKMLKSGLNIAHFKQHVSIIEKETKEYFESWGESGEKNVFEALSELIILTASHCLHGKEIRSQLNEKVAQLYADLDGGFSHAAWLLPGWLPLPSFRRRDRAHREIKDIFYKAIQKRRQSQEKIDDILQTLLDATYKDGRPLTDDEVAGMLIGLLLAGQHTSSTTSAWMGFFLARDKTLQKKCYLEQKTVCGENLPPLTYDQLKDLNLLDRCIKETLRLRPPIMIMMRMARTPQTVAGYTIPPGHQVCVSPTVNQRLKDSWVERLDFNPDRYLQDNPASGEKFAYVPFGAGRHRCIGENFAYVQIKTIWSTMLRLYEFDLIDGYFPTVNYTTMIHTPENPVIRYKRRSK
Sequence of UniProt P04080 (P04080 whole entry, looked up): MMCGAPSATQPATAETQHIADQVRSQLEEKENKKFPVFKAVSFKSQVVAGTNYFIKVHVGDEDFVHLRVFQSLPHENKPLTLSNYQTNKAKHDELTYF

**Q.** CIP2A (UniProt Q8TCG1) was tested. Which log2 fold change did it give?
**A.** The log2 fold change was 0.153 (inactive).

**Q.** How did the log2 fold change turn out when DOCK8 (UniProt Q8NF50) was run?
**A.** Its log2 fold change is 0.034 (inactive).

**Q.** Which log2 fold change does the source give for COQ9 (UniProt O75208) here?
**A.** Its log2 fold change is 0.275 (active).

**Q.** For CKS1B (UniProt P61024), which log2 fold change is on record?
**A.** Its log2 fold change is 0.029 (inactive).

**Q.** With CXXC1 isoform 2 (UniProt Q9P0U4) as the target, how does the log2 fold change read?
**A.** The log2 fold change was -0.02 (inactive).

**Q.** How did the log2 fold change turn out when CXorf38 (UniProt Q8TB03) was run?
**A.** Its log2 fold change is -0.024 (inactive).

**Q.** For DDX54 isoform 2 (UniProt Q8TDD1), which log2 fold change is on record?
**A.** Its log2 fold change is -0.319 (active).

**Q.** Which log2 fold change does the source give for CSNK2A1 (UniProt P68400) here?
**A.** The log2 fold change was -0.025 (inactive).

**Q.** With DMAC2L (UniProt Q99766) as the target, how does the log2 fold change read?
**A.** Its log2 fold change is 0.065 (inactive).

**Q.** DCP2 (UniProt Q8IU60) was tested. Which log2 fold change did it give?
**A.** The log2 fold change was 0.014 (inactive).

**Q.** Which log2 fold change does the source give for CYP51A1 (UniProt Q16850) here?
**A.** The log2 fold change was -0.011 (inactive).

**Q.** With CMPK2 (UniProt Q5EBM0) as the target, how does the log2 fold change read?
**A.** The log2 fold change was 0.155 (inactive).

Compound: CC[C@@H]1C(=O)N(C)c2cnc(Nc3ccc(C(=O)NC4CCN(C)CC4)cc3OC)nc2N1C1CCCC1
Test: as above
How it was run: as §1

**Q.** Which log2 fold change does the source give for CKM (UniProt P06732) here?
**A.** Its log2 fold change is 0.086 (inactive).

**Q.** With CMIP (UniProt Q8IY22) as the target, how does the log2 fold change read?
**A.** Its log2 fold change is -0.055 (inactive).

**Q.** Which log2 fold change does the source give for COG6 (UniProt Q9Y2V7) here?
**A.** The log2 fold change was -0.004 (inactive).

**Q.** Which log2 fold change does the source give for DGCR8 (UniProt Q8WYQ5) here?
**A.** The log2 fold change was -0.046 (inactive).

**Q.** How did the log2 fold change turn out when COPZ1 isoform 4 (UniProt P61923) was run?
**A.** Its log2 fold change is 0.022 (inactive).

**Q.** With DENND6A (UniProt Q8IWF6) as the target, how does the log2 fold change read?
**A.** Its log2 fold change is 0.029 (inactive).

**Q.** CKAP5 (UniProt Q14008) was tested. Which log2 fold change did it give?
**A.** The log2 fold change was -0.002 (inactive).

**Q.** With CNOT2 (UniProt Q9NZN8) as the target, how does the log2 fold change read?
**A.** Its log2 fold change is 0.029 (inactive).

**Q.** COL6A5 (UniProt A8TX70) was tested. Which log2 fold change did it give?
**A.** The log2 fold change was 0.078 (inactive).

**Q.** With DCP1A (UniProt Q9NPI6) as the target, how does the log2 fold change read?
**A.** Its log2 fold change is 0.077 (inactive).

**Q.** How did the log2 fold change turn out when COG2 (UniProt Q14746) was run?
**A.** The log2 fold change was -0.052 (inactive).

**Q.** DEF6 (UniProt Q9H4E7) was tested. Which log2 fold change did it give?
**A.** The log2 fold change was -0.101 (inactive).

**Q.** CSDE1 isoform 4 (UniProt O75534) was tested. Which log2 fold change did it give?
**A.** The log2 fold change was -0.083 (inactive).

**Q.** With CNOT6L (UniProt Q96LI5) as the target, how does the log2 fold change read?
**A.** Its log2 fold change is -0.006 (inactive).

**Q.** With DHRS11 (UniProt Q6UWP2) as the target, how does the log2 fold change read?
**A.** Its log2 fold change is -0.019 (inactive).

**Q.** For DNAJC1 (UniProt Q96KC8), which log2 fold change is on record?
**A.** The log2 fold change was 0.017 (inactive).

**Q.** DOCK7 (UniProt Q96N67) was tested. Which log2 fold change did it give?
**A.** Its log2 fold change is -0.057 (inactive).

**Q.** Which log2 fold change does the source give for CTNND1 isoform 3 (UniProt O60716) here?
**A.** The log2 fold change was -0.034 (inactive).

**Q.** Which log2 fold change does the source give for CHUK (UniProt O15111) here?
**A.** Its log2 fold change is -0.095 (inactive).

**Q.** For COG5 isoform 2 (UniProt Q9UP83), which log2 fold change is on record?
**A.** The log2 fold change was -0.056 (inactive).

**Q.** How did the log2 fold change turn out when CSTB (UniProt P04080) was run?
**A.** The log2 fold change was 0.043 (inactive).

**Q.** CHORDC1 (UniProt Q9UHD1) was tested. Which log2 fold change did it give?
**A.** Its log2 fold change is 0.009 (inactive).

**Q.** How did the log2 fold change turn out when CSTF2 (UniProt P33240) was run?
**A.** The log2 fold change was 0.062 (inactive).

**Q.** How did the log2 fold change turn out when CIP2A (UniProt Q8TCG1) was run?
**A.** The log2 fold change was 0.001 (inactive).

**Q.** How did the log2 fold change turn out when DOCK8 (UniProt Q8NF50) was run?
**A.** The log2 fold change was -0.075 (inactive).

**Q.** For COQ9 (UniProt O75208), which log2 fold change is on record?
**A.** The log2 fold change was 0 (inactive).

**Q.** For CKS1B (UniProt P61024), which log2 fold change is on record?
**A.** The log2 fold change was -0.031 (inactive).

**Q.** Which log2 fold change does the source give for CXXC1 isoform 2 (UniProt Q9P0U4) here?
**A.** Its log2 fold change is -0.256 (inactive).

**Q.** For CXorf38 (UniProt Q8TB03), which log2 fold change is on record?
**A.** Its log2 fold change is 0.038 (inactive).

**Q.** How did the log2 fold change turn out when DDX54 isoform 2 (UniProt Q8TDD1) was run?
**A.** The log2 fold change was -0.069 (inactive).

**Q.** Which log2 fold change does the source give for CSNK2A1 (UniProt P68400) here?
**A.** The log2 fold change was -0.057 (inactive).

**Q.** With DMAC2L (UniProt Q99766) as the target, how does the log2 fold change read?
**A.** The log2 fold change was 0.075 (inactive).

**Q.** Which log2 fold change does the source give for DCP2 (UniProt Q8IU60) here?
**A.** Its log2 fold change is 0.016 (inactive).

**Q.** How did the log2 fold change turn out when CYP51A1 (UniProt Q16850) was run?
**A.** Its log2 fold change is 0.053 (inactive).

**Q.** With CMPK2 (UniProt Q5EBM0) as the target, how does the log2 fold change read?
**A.** The log2 fold change was 0.018 (inactive).

Compound: CC[C@@H]1C(=O)N(C)c2cnc(Nc3ccc(C(=O)N[C@H]4CC[C@H](N5CCN(CC6CC6)CC5)CC4)cc3OC)nc2N1C(C)C [volasertib]
Test: as above
How it was run: as §1

**Q.** Which log2 fold change does the source give for CKM (UniProt P06732) here?
**A.** The log2 fold change was -0.084 (inactive).

**Q.** How did the log2 fold change turn out when CMIP (UniProt Q8IY22) was run?
**A.** The log2 fold change was -0.057 (inactive).

**Q.** For COG6 (UniProt Q9Y2V7), which log2 fold change is on record?
**A.** Its log2 fold change is -0.046 (inactive).

**Q.** For DGCR8 (UniProt Q8WYQ5), which log2 fold change is on record?
**A.** The log2 fold change was -0.021 (inactive).

**Q.** With COPZ1 isoform 4 (UniProt P61923) as the target, how does the log2 fold change read?
**A.** Its log2 fold change is 0.019 (inactive).

**Q.** For DENND6A (UniProt Q8IWF6), which log2 fold change is on record?
**A.** The log2 fold change was -0.062 (inactive).

**Q.** How did the log2 fold change turn out when CKAP5 (UniProt Q14008) was run?
**A.** Its log2 fold change is -0.021 (inactive).

**Q.** How did the log2 fold change turn out when CNOT2 (UniProt Q9NZN8) was run?
**A.** The log2 fold change was -0.048 (inactive).

**Q.** COL6A5 (UniProt A8TX70) was tested. Which log2 fold change did it give?
**A.** The log2 fold change was -0.044 (inactive).

**Q.** How did the log2 fold change turn out when DCP1A (UniProt Q9NPI6) was run?
**A.** The log2 fold change was -0.055 (inactive).

**Q.** How did the log2 fold change turn out when COG2 (UniProt Q14746) was run?
**A.** The log2 fold change was -0.088 (inactive).

**Q.** DEF6 (UniProt Q9H4E7) was tested. Which log2 fold change did it give?
**A.** The log2 fold change was -0.05 (inactive).

**Q.** Which log2 fold change does the source give for CSDE1 isoform 4 (UniProt O75534) here?
**A.** The log2 fold change was -0.041 (inactive).

**Q.** With CNOT6L (UniProt Q96LI5) as the target, how does the log2 fold change read?
**A.** The log2 fold change was 0.006 (inactive).

**Q.** With DHRS11 (UniProt Q6UWP2) as the target, how does the log2 fold change read?
**A.** The log2 fold change was -0.026 (inactive).

**Q.** For DNAJC1 (UniProt Q96KC8), which log2 fold change is on record?
**A.** The log2 fold change was -0.012 (inactive).

**Q.** DOCK7 (UniProt Q96N67) was tested. Which log2 fold change did it give?
**A.** Its log2 fold change is -0.01 (inactive).

**Q.** Which log2 fold change does the source give for CTNND1 isoform 3 (UniProt O60716) here?
**A.** The log2 fold change was -0.098 (inactive).

**Q.** How did the log2 fold change turn out when CHUK (UniProt O15111) was run?
**A.** The log2 fold change was -0.047 (inactive).

**Q.** Which log2 fold change does the source give for COG5 isoform 2 (UniProt Q9UP83) here?
**A.** Its log2 fold change is -0.084 (inactive).

**Q.** For CSTB (UniProt P04080), which log2 fold change is on record?
**A.** The log2 fold change was 0.044 (inactive).

**Q.** For CHORDC1 (UniProt Q9UHD1), which log2 fold change is on record?
**A.** The log2 fold change was 0.02 (inactive).

**Q.** Which log2 fold change does the source give for CSTF2 (UniProt P33240) here?
**A.** Its log2 fold change is -0.012 (inactive).

**Q.** For CIP2A (UniProt Q8TCG1), which log2 fold change is on record?
**A.** Its log2 fold change is -0.086 (inactive).

**Q.** With DOCK8 (UniProt Q8NF50) as the target, how does the log2 fold change read?
**A.** Its log2 fold change is -0.065 (inactive).

**Q.** With COQ9 (UniProt O75208) as the target, how does the log2 fold change read?
**A.** The log2 fold change was -0.012 (inactive).

**Q.** Which log2 fold change does the source give for CKS1B (UniProt P61024) here?
**A.** Its log2 fold change is -0.018 (inactive).

**Q.** How did the log2 fold change turn out when CXXC1 isoform 2 (UniProt Q9P0U4) was run?
**A.** Its log2 fold change is -0.027 (inactive).

**Q.** CXorf38 (UniProt Q8TB03) was tested. Which log2 fold change did it give?
**A.** Its log2 fold change is 0.013 (inactive).

**Q.** How did the log2 fold change turn out when DDX54 isoform 2 (UniProt Q8TDD1) was run?
**A.** The log2 fold change was -0.045 (inactive).

**Q.** How did the log2 fold change turn out when CSNK2A1 (UniProt P68400) was run?
**A.** The log2 fold change was -0.039 (inactive).

**Q.** Which log2 fold change does the source give for DMAC2L (UniProt Q99766) here?
**A.** Its log2 fold change is -0.028 (inactive).

**Q.** How did the log2 fold change turn out when DCP2 (UniProt Q8IU60) was run?
**A.** The log2 fold change was -0.061 (inactive).

**Q.** How did the log2 fold change turn out when CYP51A1 (UniProt Q16850) was run?
**A.** Its log2 fold change is 0.01 (inactive).

**Q.** Which log2 fold change does the source give for CMPK2 (UniProt Q5EBM0) here?
**A.** Its log2 fold change is 0.015 (inactive).
